Assay results taken from ChEMBL document CHEMBL3988442, “University of Dundee, Small-Polar-MMV Screening Library” (2021).
For some of these results: Potency and affinity values are given separately.

Tests used:
Design in all cases: scale not given: direction of the effect not stated beside the values
[1] = target: Protein translocase subunit SecA (Escherichia coli (strain K12)) (UniProt P10408); experiment: Assay to Identify E. coli SecA ATPase Inhibitors; type: functional; conditions: 30 µM
[2] = target: T1, Ubiquitin-activating enzyme e1, putative (Leishmania donovani (strain BPK282A1)) (UniProt E9BSI1); experiment: Leishmania donovani Ubiquitin Activating Enzyme (LdE1); type: functional; conditions: 30 µM
T1 sequence (whole entry): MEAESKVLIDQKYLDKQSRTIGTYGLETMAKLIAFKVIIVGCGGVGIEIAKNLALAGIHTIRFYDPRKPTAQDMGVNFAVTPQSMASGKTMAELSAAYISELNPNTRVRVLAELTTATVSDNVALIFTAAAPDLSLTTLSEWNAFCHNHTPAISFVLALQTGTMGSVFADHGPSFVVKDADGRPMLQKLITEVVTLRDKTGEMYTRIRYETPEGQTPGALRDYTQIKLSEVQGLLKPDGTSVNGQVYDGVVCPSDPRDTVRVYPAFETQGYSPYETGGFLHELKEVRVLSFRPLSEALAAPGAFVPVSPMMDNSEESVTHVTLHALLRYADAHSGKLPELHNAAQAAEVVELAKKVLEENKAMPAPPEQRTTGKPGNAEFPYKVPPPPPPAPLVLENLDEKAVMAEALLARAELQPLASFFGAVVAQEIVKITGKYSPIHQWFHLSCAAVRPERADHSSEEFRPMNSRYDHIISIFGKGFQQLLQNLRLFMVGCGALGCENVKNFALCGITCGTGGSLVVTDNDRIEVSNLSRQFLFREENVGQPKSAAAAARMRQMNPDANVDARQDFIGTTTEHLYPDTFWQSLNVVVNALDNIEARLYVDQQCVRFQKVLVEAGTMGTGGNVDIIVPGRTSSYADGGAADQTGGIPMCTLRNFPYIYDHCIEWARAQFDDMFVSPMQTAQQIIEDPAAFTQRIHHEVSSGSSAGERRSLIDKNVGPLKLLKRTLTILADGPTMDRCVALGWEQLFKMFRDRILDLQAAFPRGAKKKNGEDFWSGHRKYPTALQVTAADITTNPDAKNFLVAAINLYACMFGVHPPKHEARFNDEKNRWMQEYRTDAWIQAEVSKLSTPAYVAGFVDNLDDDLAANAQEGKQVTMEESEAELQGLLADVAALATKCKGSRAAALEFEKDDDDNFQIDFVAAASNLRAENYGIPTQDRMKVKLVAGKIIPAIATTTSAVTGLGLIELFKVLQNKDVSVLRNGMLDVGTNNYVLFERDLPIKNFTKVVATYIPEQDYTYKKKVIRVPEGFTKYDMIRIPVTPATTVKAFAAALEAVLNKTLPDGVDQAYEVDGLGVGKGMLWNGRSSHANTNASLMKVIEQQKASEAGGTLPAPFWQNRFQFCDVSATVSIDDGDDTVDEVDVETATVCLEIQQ

[3] = target: AMP-activated protein kinase, AMPK (Homo sapiens) (UniProt P54646+O43741+P54619+Q9UGJ0+Q9Y478+Q13131+Q9UGI9); experiment: AMP-dependent Kinase enzyme assay. An in vitro enzyme assay that detects ADP turnover that is directly proportional to AMPK activity. This uses naive AMPK that is activated during the assay with MK-8722; type: functional; conditions: 30 µM
[4] = target: Sialic acid-binding Ig-like lectin 9 (Homo sapiens) (UniProt Q9Y336); experiment: Hs-Siglec9 ALPHAscreen SOP 20170721; conditions: 10 µM
Trypanosoma cruzi = experiment: Trypanosoma cruzi phosphomannomutase and mannose-1-phosphate guanylyltransferase assay; type: functional; conditions: 10 µM
[5] = target: T2, Arginase-2, mitochondrial (Homo sapiens) (UniProt P78540); experiment: in vitro enzyme assay to detect the production of urea directly proportional to the activity of Arginase II; type: functional; conditions: 33.3 µM; note: in the data most compounds retested in dose-response had high values
T2 sequence (whole entry): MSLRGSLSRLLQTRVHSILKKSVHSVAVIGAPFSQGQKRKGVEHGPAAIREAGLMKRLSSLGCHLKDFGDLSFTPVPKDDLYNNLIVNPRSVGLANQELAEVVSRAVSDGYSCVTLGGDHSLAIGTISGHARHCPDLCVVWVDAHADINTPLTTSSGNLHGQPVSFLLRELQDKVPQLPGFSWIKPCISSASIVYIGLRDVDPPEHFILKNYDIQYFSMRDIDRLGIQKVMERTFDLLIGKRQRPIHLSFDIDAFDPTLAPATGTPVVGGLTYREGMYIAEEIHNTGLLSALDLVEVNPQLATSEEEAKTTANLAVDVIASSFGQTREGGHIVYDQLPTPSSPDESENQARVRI

[6] = target: T3, Proteasome subunit beta (Trypanosoma cruzi) (UniProt O96673); experiment: Trypanosoma cruzi proteasome chymotrypsin-like activity (TcProtChymo) assay.; note: in the data most compounds retested in dose-response had high values; type: functional; conditions: 9.37 µM
T3 sequence (whole entry): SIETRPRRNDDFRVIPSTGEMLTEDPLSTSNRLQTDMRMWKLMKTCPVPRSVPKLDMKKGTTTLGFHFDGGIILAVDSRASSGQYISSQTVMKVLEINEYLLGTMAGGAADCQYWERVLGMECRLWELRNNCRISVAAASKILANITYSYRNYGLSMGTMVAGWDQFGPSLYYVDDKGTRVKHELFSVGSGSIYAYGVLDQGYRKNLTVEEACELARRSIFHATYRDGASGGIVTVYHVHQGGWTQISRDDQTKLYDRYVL

Homo sapiens = organism: Homo sapiens; experiment: To identify inhibition of the IFN signalling (Jak-Stat) pathway via expression of an eGFP reporter gene under the control of an IFN-stimulated response element (ISRE) containing MxA promoter.; type: functional; conditions: 30 µM
[7] = target: T4, Tyrosyl-tRNA synthetase, putative (Trypanosoma cruzi (strain CL Brener)) (UniProt Q4DSP6); experiment: Trypanosoma cruzi tyrosyl tRNA synthetase (TcYRS) _High Tyrosine SOP; type: functional; conditions: 30 µM; note: in the data most compounds retested in dose-response had high values
T4 sequence (whole entry): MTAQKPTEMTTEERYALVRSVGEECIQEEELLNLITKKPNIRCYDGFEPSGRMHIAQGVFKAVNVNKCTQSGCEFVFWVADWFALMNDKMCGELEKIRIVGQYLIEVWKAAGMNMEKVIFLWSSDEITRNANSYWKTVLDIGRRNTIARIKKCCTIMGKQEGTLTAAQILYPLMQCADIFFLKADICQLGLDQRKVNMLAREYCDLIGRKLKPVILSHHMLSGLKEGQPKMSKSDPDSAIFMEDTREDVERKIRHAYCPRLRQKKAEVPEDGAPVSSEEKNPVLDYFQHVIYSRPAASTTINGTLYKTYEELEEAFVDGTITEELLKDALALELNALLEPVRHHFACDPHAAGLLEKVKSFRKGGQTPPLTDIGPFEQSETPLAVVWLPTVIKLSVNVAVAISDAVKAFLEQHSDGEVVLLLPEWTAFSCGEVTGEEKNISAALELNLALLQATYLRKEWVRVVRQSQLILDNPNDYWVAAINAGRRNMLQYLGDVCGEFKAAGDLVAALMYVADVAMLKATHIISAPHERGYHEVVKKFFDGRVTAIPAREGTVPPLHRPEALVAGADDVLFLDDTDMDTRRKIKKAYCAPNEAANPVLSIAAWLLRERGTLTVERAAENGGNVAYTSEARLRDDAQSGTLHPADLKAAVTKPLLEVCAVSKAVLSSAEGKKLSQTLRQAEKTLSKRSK

[8] = target: T4, Tyrosyl-tRNA synthetase, putative (Trypanosoma cruzi (strain CL Brener)); experiment: Trypanosoma cruzi tyrosyl tRNA synthetase (TcYRS) SOP; type: functional; conditions: 30 µM
[9] = target: Chromo domain-containing protein 1 (Saccharomyces cerevisiae (strain ATCC 204508 / S288c) (Baker's yeast)) (UniProt P32657); experiment: ScCHD-1 Enzyme Inhibition Assay; type: functional; conditions: 30 µM; note: in the data most compounds retested in dose-response had high values
Sequence of Chromo domain-containing protein 1 (Saccharomyces cerevisiae (strain ATCC 204508 / S288c) (Baker's yeast)) (P32657 whole entry, the tested form may be a part): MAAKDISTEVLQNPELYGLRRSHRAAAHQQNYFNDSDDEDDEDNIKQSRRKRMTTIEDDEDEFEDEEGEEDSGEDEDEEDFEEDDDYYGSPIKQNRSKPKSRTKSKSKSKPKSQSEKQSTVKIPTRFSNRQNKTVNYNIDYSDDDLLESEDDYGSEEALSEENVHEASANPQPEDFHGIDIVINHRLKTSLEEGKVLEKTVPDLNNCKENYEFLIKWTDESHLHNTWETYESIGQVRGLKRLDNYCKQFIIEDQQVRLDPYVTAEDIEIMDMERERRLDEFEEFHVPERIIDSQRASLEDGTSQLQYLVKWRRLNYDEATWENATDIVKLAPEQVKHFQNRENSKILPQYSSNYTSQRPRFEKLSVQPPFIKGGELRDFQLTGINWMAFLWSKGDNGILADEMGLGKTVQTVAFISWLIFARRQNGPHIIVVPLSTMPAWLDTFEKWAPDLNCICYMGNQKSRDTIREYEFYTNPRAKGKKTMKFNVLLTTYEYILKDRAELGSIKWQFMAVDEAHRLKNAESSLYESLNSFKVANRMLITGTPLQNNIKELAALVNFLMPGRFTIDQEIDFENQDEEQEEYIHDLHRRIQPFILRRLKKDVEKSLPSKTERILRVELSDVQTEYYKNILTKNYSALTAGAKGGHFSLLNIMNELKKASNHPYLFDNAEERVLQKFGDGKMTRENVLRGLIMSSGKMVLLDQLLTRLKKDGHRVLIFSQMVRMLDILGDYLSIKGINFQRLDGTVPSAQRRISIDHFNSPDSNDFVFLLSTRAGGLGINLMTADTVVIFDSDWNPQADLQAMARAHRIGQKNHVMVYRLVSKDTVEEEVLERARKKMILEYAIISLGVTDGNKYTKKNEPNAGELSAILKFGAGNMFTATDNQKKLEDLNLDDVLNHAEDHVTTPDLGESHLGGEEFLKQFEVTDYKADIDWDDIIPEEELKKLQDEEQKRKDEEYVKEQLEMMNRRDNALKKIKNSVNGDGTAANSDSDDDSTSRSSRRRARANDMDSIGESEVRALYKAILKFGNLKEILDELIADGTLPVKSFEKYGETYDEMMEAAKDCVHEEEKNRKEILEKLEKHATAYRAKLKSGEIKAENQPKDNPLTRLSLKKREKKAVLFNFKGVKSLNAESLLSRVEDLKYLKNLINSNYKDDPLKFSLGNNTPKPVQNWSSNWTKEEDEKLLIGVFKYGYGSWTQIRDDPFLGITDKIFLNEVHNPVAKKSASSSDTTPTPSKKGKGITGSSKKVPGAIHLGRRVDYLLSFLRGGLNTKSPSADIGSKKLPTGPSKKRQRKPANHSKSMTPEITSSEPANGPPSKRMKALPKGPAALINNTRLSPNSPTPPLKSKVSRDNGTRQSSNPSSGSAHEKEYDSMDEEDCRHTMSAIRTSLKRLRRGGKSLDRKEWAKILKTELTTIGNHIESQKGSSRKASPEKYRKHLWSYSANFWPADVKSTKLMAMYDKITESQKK

Sequence of Sialic acid-binding Ig-like lectin 9 (Homo sapiens) (Q9Y336 whole entry): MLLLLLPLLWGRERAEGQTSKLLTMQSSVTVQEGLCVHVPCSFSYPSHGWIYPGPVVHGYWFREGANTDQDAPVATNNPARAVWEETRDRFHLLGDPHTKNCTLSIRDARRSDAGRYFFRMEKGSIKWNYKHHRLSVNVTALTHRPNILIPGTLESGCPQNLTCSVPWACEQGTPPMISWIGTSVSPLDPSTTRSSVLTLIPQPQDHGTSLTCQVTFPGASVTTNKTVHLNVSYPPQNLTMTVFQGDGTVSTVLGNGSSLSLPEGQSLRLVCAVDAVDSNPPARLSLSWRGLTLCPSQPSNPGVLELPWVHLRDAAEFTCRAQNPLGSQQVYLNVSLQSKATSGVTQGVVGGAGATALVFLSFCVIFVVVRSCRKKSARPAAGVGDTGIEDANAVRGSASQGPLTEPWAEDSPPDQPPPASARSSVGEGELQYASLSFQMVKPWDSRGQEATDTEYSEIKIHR
Sequence of Protein translocase subunit SecA (Escherichia coli (strain K12)) (P10408 whole entry): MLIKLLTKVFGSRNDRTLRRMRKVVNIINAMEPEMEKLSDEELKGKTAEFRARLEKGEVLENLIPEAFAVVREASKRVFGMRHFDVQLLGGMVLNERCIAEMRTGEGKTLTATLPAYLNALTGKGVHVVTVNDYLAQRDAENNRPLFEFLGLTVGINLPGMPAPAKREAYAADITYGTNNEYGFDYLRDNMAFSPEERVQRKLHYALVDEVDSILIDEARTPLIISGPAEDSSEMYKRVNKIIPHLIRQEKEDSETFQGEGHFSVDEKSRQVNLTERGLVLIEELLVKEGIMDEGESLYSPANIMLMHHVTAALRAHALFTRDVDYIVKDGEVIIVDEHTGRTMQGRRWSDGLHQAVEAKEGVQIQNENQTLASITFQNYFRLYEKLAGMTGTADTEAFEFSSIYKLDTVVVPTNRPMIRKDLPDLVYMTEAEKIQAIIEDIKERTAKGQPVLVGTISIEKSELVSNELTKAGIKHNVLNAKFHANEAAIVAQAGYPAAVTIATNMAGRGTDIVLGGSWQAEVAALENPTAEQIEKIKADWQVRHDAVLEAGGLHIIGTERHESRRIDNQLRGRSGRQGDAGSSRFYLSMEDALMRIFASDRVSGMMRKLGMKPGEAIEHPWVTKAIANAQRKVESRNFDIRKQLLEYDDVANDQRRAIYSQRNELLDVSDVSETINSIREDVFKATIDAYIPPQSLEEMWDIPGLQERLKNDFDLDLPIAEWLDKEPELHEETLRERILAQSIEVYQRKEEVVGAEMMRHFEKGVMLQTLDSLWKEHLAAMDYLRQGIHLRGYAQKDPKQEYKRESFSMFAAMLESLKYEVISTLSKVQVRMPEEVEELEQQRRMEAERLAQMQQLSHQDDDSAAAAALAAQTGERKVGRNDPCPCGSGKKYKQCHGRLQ

Structure (SMILES)	Percent Effect [1]	Percent Effect [2]	Percent Effect [3]	Percent Effect [4]	Percent Effect (Trypanosoma cruzi)	Percent Effect [5]	Percent Effect [6]	Percent Effect (Homo sapiens)	Percent Effect [7]	Percent Effect [8]	Percent Effect [9]
Cc1nc(COC[C@]23COC[C@H]2CN(Cc2ccoc2)C3)cs1	-4.99%	0%	-4.16%	13.2%	6.94%	0.248%	-2.49%	-33.4%	3.23%	11.1%	-1.94%
O=C(CCNC(=O)c1ccoc1)NCc1ccccc1F	2.18%	13%	3.8%	-2.98%	-2.45%	6.53%	19.5%	24%	5.71%	18.8%	-3.8%
Cc1cccc(-n2cc(C(=O)N3CCn4c(C)nnc4C3)nn2)c1	-9.19%	-2.74%	2.62%	0.154%	-4.17%	-8.38%	3%	21.1%	3.12%	1.24%	0.00385%
O=C(c1ccccc1OCC1CC1)N1CCCC(n2ccnc2)C1 (stereo not given)	1.84%	1.27%	11.2%	-0.0308%	3.18%	5.81%	10.3%	-14%	2.08%	7.59%	-6.24%
COc1ccc(CCN2CCN(C(=O)c3scnc3C)CC2)cc1	-2.7%	10.5%	2.58%	0.569%	3.8%	-3.55%	16%	-22.1%	6.38%	10.4%	-3.62%
Cc1nc(CN2CCc3ncnc(-c4ccc(F)cc4)c3CC2)cs1	-3.21%	10.8%	5.22%	-0.105%	-1.66%	9.87%	18.4%	-9.45%	5.41%	17.9%	-0.896%
COc1ccc(CCC(=O)NC2CCC(O)CC2)cc1OC (stereo not given)	-5.53%	13.2%	-3.83%	13%	-0.654%	-3.24%	2.12%	7.63%	2.46%	6.17%	-1.04%
O=C1CCC2(CCN(Cc3cc(F)cc(F)c3)CC2)CN1CCO	-6.11%	4.17%	-0.613%	0.944%	1.85%	-24.7%	9.12%	-8.34%	3.16%	10.3%	-0.52%
CC(C)c1n[nH]c(C2CN(C(=O)CCn3ccccc3=O)CCO2)n1 (stereo not given)	-3.88%	1.27%	3.8%	-2.89%	-3.18%	-2.37%	2.92%	-3.42%	3.12%	7.59%	-5.25%
CSc1cccc(CN(C)C(=O)C2CC(=O)N(CCN(C)C)C2)c1 (stereo not given)	0.893%	10.7%	-12.1%	4.56%	4.38%	18.2%	18.1%	29.9%	8.2%	16.1%	-0.611%
Cc1n[nH]c(C2CN(C(=O)CCc3ccsc3)CCO2)n1 (stereo not given)	-6.4%	-2.74%	2.76%	0.78%	0.783%	-7.27%	-2.13%	-11.9%	0%	2.5%	0.695%
COc1cccc(OCCNCc2c(C)nn(C)c2N(C)C)c1	-5.35%	5.26%	-9.94%	10.1%	1.5%	1.92%	7.69%	-12%	4.41%	19.5%	-8.18%
Cc1ccc2c(c1)CN(C(=O)C1CCCCC1)C(CN(C)C)CO2 (stereo not given)	-4.37%	12.2%	11.3%	-8.18%	-4.54%	-4.41%	12%	8.85%	3.23%	9.09%	-13.3%
CN(Cc1ccncc1)C(=O)Nc1cnn(CC2CCCO2)c1 (stereo not given)	0.7%	5.41%	-6.68%	-2.66%	-3.67%	0.952%	20%	17.6%	-1.59%	2.44%	-5.74%
CCCn1[nH]cc/c1=N\C(=O)CN1CCCC1c1c(C)nn(C)c1C (stereo not given)	-4.29%	2.7%	-27.7%	15.7%	7.45%	6.81%	3.78%	-0.266%	3.45%	13.6%	-10.6%
O=C(Nc1nncs1)NC1CCc2ccccc21 (stereo not given)	0.119%	5.48%	1.57%	3.21%	-6.94%	-3.19%	8.13%	40.4%	6.25%	16.1%	-1.82%
Cc1cnn(CC2CCCN2CCCc2nc3ccccc3o2)c1 (stereo not given)	-6.63%	13.5%	-13.1%	10.9%	4.18%	-4.99%	6.82%	4.32%	6.93%	18.3%	-7.36%
c1ccc(-c2noc(CNC3CCc4ncnn4C3)n2)nc1 (stereo not given)	-2.18%	-5.41%	-0.412%	1.92%	-4.74%	1.66%	-5.57%	6.37%	2.97%	1.22%	-1.02%
CC(NCc1ccc(F)cc1)c1ccc(OCC(=O)NC2CC2)cc1 (stereo not given)	-1.43%	6.33%	9.48%	-4.28%	-6.26%	-7.1%	18%	17%	1.04%	2.53%	-17.3%
Cn1cc(N2CCC3(CCN(S(=O)(=O)C4CC4)C3)C2=O)cn1 (stereo not given)	-2.28%	-2.67%	0.251%	0.236%	2.32%	-37.5%	8.55%	0.388%	1.04%	5%	-4.63%
